Many of the other results were omitted from the sample, so the strongest signals are more common in it than they were.
Legend:
Assay in all cases: glycan array binding signal (z-score within array); higher = stronger binding
Details in all cases: glycan notation: IUPAC condensed, linker removed
[1] = target: Fuc(a1-2)Gal(b1-3)GalNAc(a1-3)[Fuc(a1-2)]Gal(b1-4)GlcNAc
Procedure, shortened: (§1)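 The binding signal is a Z-score computed within each array. Data were drawn from 3228 arrays in the Consortium for Functional Glycomics database, restricted to those with a known protein sequence. Scores were averaged over arrays of the same protein sequence at different concentrations or buffers, and over linkers, and negative values can be taken as non-binding.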

[2] = target: Fuc(a1-2)Gal(b1-3)GlcNAc(b1-3)[Gal(b1-4)GlcNAc(b1-6)]Gal(b1-4)Glc
Procedure, shortened: as §1

[3] = target: Fuc(a1-2)Gal(b1-4)GlcNAc(b1-6)GalNAc
Procedure, shortened: as §1

[4] = target: Fuc(a1-2)Gal3S(b1-4)GlcNAc
Procedure, shortened: as §1

Fuc(a1-2)[Gal(a1-3)]Gal = target: Fuc(a1-2)[Gal(a1-3)]Gal
Procedure, shortened: as §1

[5] = target: Fuc(a1-2)[GalNAc(a1-3)]Gal(b1-3)GlcNAc
Procedure, shortened: as §1

Fuc(a1-4)GlcNAc = target: Fuc(a1-4)GlcNAc
Procedure, shortened: as §1

[6] = target: Gal(a1-3)Gal(b1-3)GlcNAc(b1-6)GalNAc
Procedure, shortened: as §1

[7] = target: Gal(a1-3)Gal(b1-4)GlcNAc(b1-2)Man(a1-3)[Gal(a1-3)Gal(b1-4)GlcNAc(b1-2)Man(a1-6)]Man(b1-4)GlcNAc(b1-4)GlcNAc
Procedure, shortened: as §1

Gal(b1-3)GalNAc = target: Gal(b1-3)GalNAc
Procedure, shortened: as §1

[8] = target: Gal(b1-3)GalNAc(a1-3)[Fuc(a1-2)]Gal(b1-4)Glc
Procedure, shortened: as §1

[9] = target: Gal(b1-3)GlcNAc(b1-2)Man(a1-3)[Gal(b1-3)GlcNAc(b1-2)Man(a1-6)]Man(b1-4)GlcNAc(b1-4)GlcNAc
Procedure, shortened: as §1

[10] = target: Gal(b1-3)GlcNAc(b1-2)[Gal(b1-3)GlcNAc(b1-6)]Man(a1-6)[Gal(b1-3)GlcNAc(b1-2)Man(a1-3)]Man(b1-4)GlcNAc(b1-4)GlcNAc
Procedure, shortened: as §1

[11] = target: Gal(b1-3)GlcNAc(b1-3)Gal(b1-3)GlcNAc
Procedure, shortened: as §1

[12] = target: Gal(b1-3)[GlcNAc(b1-6)]GalNAc
Procedure, shortened: as §1

[13] = target: Gal(b1-3)[Neu5Ac(a2-6)]GlcNAc(b1-4)Gal(b1-4)Glc
Procedure, shortened: as §1

[14] = target: Gal(b1-4)GlcNAc(b1-3)Gal(b1-3)GalNAc
Procedure, shortened: as §1

[15] = target: Gal(b1-4)GlcNAc(b1-3)Gal(b1-4)GlcNAc(b1-2)[Gal(b1-4)GlcNAc(b1-3)Gal(b1-4)GlcNAc(b1-6)]Man(a1-6)[Gal(b1-4)GlcNAc(b1-3)Gal(b1-4)GlcNAc(b1-2)Man(a1-3)]Man(b1-4)GlcNAc(b1-4)[Fuc(a1-6)]GlcNAc
Procedure, shortened: as §1

[16] = target: Gal(b1-4)GlcNAc(b1-3)Gal(b1-4)GlcNAc(b1-3)Gal(b1-4)GlcNAc(b1-2)Man(a1-3)[Gal(b1-4)GlcNAc(b1-3)Gal(b1-4)GlcNAc(b1-3)Gal(b1-4)GlcNAc(b1-2)Man(a1-6)]Man(b1-4)GlcNAc(b1-4)[Fuc(a1-6)]GlcNAc
Procedure, shortened: as §1

[17] = target: Gal(b1-4)GlcNAc(b1-3)Gal(b1-4)GlcNAc(b1-3)Gal(b1-4)GlcNAc(b1-2)[Gal(b1-4)GlcNAc(b1-3)Gal(b1-4)GlcNAc(b1-3)Gal(b1-4)GlcNAc(b1-6)]Man(a1-6)[Gal(b1-4)GlcNAc(b1-3)Gal(b1-4)GlcNAc(b1-3)Gal(b1-4)GlcNAc(b1-2)Man(a1-3)]Man(b1-4)GlcNAc(b1-4)[Fuc(a1-6)]GlcNAc
Procedure, shortened: as §1

[18] = target: Gal(b1-4)GlcNAc(b1-3)[Fuc(a1-3)GlcNAc(b1-6)]Gal(b1-4)Glc
Procedure, shortened: as §1

[19] = target: Gal(b1-4)GlcNAc(b1-6)GalNAc
Procedure, shortened: as §1

[20] = target: Gal(b1-4)GlcNAc(b1-6)[Gal(b1-3)]GalNAc
Procedure, shortened: as §1

[21] = target: GalNAc(b1-3)Gal(a1-4)Gal(b1-4)GlcNAc(b1-3)Gal(b1-4)Glc
Procedure, shortened: as §1

GalNAc(b1-3)GalNAc = target: GalNAc(b1-3)GalNAc
Procedure, shortened: as §1

[22] = target: GalNAc3S(b1-4)[Fuc(a1-3)]GlcNAc
Procedure, shortened: as §1

B1: MpAFP NterminalRI GFP (Marinomonas primoryensis) (protein)
chain: MSDNQFPFATLGNAIGFITKLDGSVTVQSIDGQERVLKLGDPIFFGETVLTGGSGSVTIAFVDGTDVVIGGDSIVEMTDEIYNTGDNEDLVADSSSEIDALQNAILAGDDPTLIQDAPAAGNTLADQQRVDVSIERNDNSAQAGFGVDTQSSLPTYGYDTDNGNGGQATEREYSAPSLSRTLNQSPLLEHHHHHH
glycan array binding signal (z-score) [1]: -0.525 | glycan array binding signal (z-score) [2]: -0.221 | glycan array binding signal (z-score) [3]: 1.68 | glycan array binding signal (z-score) [4]: -0.495 | glycan array binding signal (z-score) (Fuc(a1-2)[Gal(a1-3)]Gal): -0.494 | glycan array binding signal (z-score) [5]: -0.215 | glycan array binding signal (z-score) (Fuc(a1-4)GlcNAc): 2.46 | glycan array binding signal (z-score) [6]: -0.446 | glycan array binding signal (z-score) [7]: -0.164 | glycan array binding signal (z-score) (Gal(b1-3)GalNAc): -0.228 | glycan array binding signal (z-score) [8]: -0.422 | glycan array binding signal (z-score) [9]: -0.119 | glycan array binding signal (z-score) [10]: -0.305 | glycan array binding signal (z-score) [11]: -0.424 | glycan array binding signal (z-score) [12]: -0.473 | glycan array binding signal (z-score) [13]: -0.565 | glycan array binding signal (z-score) [14]: -0.412 | glycan array binding signal (z-score) [15]: 4.16 | glycan array binding signal (z-score) [16]: 0.649 | glycan array binding signal (z-score) [17]: 2.76 | glycan array binding signal (z-score) [18]: -0.081 | glycan array binding signal (z-score) [19]: -0.473 | glycan array binding signal (z-score) [20]: 0.083 | glycan array binding signal (z-score) [21]: -0.509 | glycan array binding signal (z-score) (GalNAc(b1-3)GalNAc): -0.576 | glycan array binding signal (z-score) [22]: -0.39

— the supplement of paper PMC8728848
